Laboratory results from PubChem BioAssay (Tox21).
Results filed as inconclusive are left out. Entries that show only a call come without a potency. The source made the active and inactive calls. The call rests on the fitted dose curve; in most records, active means well fitted activation curve with a large enough effect in the signal ratio in the repeat runs (not every such curve was filed as active); inconclusive means weak or mixed curves, or effect the other way; inactive means flat fitted curve, though single readings scatter; the % refers to the signal ratio.

These compounds were tested against Estrogen receptor beta (Homo sapiens) (UniProt Q92731) (assay: qHTS assay to identify small molecule agonists of the estrogen receptor beta (ER-beta) signaling pathway (AID 1259377)). Conditions: ER-beta-UAS-bla HEK293T, beta-lactamase FRET ratio, 16 h; series mostly up to 92.4 µM.
Source text: U.S. Tox21 Program National Center for Advancing Translational Sciences [NCATS] NIH Chemical Genomics Center [NCGC] U.S. Environmental Protection Agency [EPA] National Institutes of Environmental Health Sciences [NIEHS] National Toxicology Program [NTP] U.S. Food and Drug Administration [FDA] Tox21 Assay Overview: Estrogen receptor (ER), a nuclear hormone receptor, plays an important role in development, metabolic homeostasis and reproduction. Two subtypes of ER, ER-alpha and ER-beta, have similar expression patterns with some uniqueness in both types. Endocrine disrupting chemicals (EDCs) and their interactions with steroid hormone receptors like ER causes disruption of normal endocrine function. To identify the compounds that activate ER signaling, an ER beta-UAS-bla GripTite cell line (Life technologies, Madison, WI, USA) containing a beta-lactamase reporter gene under the control of an Upstream Activator Sequence (UAS) was used to screen Tox21 10K compound library.
Tox21 Assay Protocol Summary: ER-beta-UAS-bla HEK293T cells were dispensed at 2,000 cells/5 uL of assay medium containing 2% charcoal stripped FBS per well into black wall/clear-bottom 1536-well plates using a Multidrop Combi (ThermoFisher Scientific, Waltham, MA) dispenser. After the assay plates were incubated at a 37C and 5% CO2 for 6 hr, 23 nL of compounds dissolved in DMSO, positive controls or DMSO only was transferred to the assay plate by a Pintool station (Kalypsys, San Diego, CA). The plates were incubated at 37C and 5% CO2 for 16 hr. Then 1 uL of LiveBLAzerTM B/G FRET substrate was added using a BioRAPTR FRD (Flying Reagent Dispenser, Aurora Discovery, San Diego, CA). After the plates were incubated at room temperature for 2 hours, fluorescence intensity was measured by an Envision plate reader (PerkinElmer, Shelton, CT).

Estrogen receptor beta (Homo sapiens), sequence (Q92731 whole entry, looked up): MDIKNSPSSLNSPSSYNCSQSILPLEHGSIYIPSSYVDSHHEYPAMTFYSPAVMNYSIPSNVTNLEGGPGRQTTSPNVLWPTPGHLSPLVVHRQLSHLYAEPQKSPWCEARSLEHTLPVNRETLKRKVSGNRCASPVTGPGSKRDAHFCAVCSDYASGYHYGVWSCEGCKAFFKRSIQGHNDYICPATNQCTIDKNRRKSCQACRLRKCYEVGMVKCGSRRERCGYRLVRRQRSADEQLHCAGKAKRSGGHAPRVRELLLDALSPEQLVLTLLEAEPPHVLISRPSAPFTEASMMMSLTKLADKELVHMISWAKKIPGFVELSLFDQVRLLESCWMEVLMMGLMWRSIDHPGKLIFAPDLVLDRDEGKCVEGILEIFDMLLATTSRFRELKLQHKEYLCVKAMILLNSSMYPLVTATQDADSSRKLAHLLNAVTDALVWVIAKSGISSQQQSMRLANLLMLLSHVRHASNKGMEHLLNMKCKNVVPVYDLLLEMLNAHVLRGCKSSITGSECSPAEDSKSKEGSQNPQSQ

Row | SMILES | Potency
1 | Cc1cccc2sc(N)nc12 | inactive
2 | COc1cc(NC(C)CCCN)c2ncccc2c1 (stereo not given) | inactive
3 | CCOC(=O)c1c(N)sc2c1CCN(Cc1ccccc1)C2 | inactive
4 | CCCCCCCCCCCCCC(=O)OCC(O)CO (stereo not given) | inactive
5 | O=C(C(=O)c1ccco1)c1ccco1 | inactive
6 | CC(=O)OCCC1CCCCC1 | inactive
7 | CCCCCCCC(=O)OCCCCCC | inactive
8 | CCN(Cc1cccc(S(=O)(=O)O)c1)c1ccc(C(=C2C=CC(=[N+](CC)Cc3cccc(S(=O)(=O)O)c3)C=C2)c2ccccc2S(=O)(=O)[O-])cc1 | inactive
9 | CC1CCCC(=O)C1=O (stereo not given) | inactive
10 | CCOc1ncc(F)c(=O)[nH]1 | inactive
11 | CCCCCCCC/C=C\CCCCCCCC(=O)OCCO | inactive
12 | CC[C@H]1OC(=O)[C@H](C)[C@@H](O[C@H]2C[C@@](C)(OC)[C@@H](O)[C@H](C)O2)[C@H](C)[C@@H](O[C@@H]2O[C@H](C)C[C@H](N(C)C)[C@H]2O)[C@](C)(O)C[C@@H](C)C(=O)[C@H](C)[C@@H](O)[C@]1(C)O | inactive
13 | CCCCOC(=O)CCCCC(=O)OCCCC | inactive
14 | O=NN(CCCl)C(=O)NCCCl | inactive
15 | COC(=O)CC(C(C)=O)C(=O)OC (stereo not given) | inactive
16 | CCC(CO)(CO)CO | inactive
17 | CCCCC(CC)COS(=O)(=O)O (stereo not given) | inactive
18 | Cc1ccc(N(CC2=NCCN2)c2cccc(O)c2)cc1 | inactive
19 | Nc1nc(-c2ccc([N+](=O)[O-])cc2)cs1 | inactive
20 | CCN(CC)c1ccc(C(=C2C=CC(=[N+](CC)CC)C=C2)c2ccc(S(=O)(=O)O)cc2S(=O)(=O)[O-])cc1 | inactive

Row | SMILES | Potency
21 | CC1CCCO1 (stereo not given) | inactive
22 | CCC(C)(C)C(=O)O | inactive
23 | CCCc1nc2c(C)cc(-c3nc4ccccc4n3C)cc2n1Cc1ccc(-c2ccccc2C(=O)O)cc1 | inactive
24 | CC(C)c1ccc(C(=O)N=C(N)N)cc1S(C)(=O)=O | inactive
25 | Nc1c(Cl)cc(Cl)cc1[N+](=O)[O-] | inactive
26 | O=C(O)CNC(=O)c1ccccc1I | inactive
27 | O=P(O)(O)Oc1ccccc1 | inactive
28 | CC(=O)OCC(=O)[C@@]1(OC(C)=O)[C@@H](C)C[C@H]2[C@@H]3C[C@H](F)C4=CC(=O)C=C[C@]4(C)[C@@]3(F)[C@@H](O)C[C@@]21C | inactive
29 | CC1=CC[C@@]23C[C@@H]1C(C)(C)[C@@H]2CC[C@H]3C | inactive
30 | CC(C)(C)CCCCCCOC(=O)c1ccccc1C(=O)OCCCCCCC(C)(C)C | inactive
31 | CCOCCC(=O)OCC | inactive
32 | O=C1CC[C@@H](C(=O)O)N1 | inactive
33 | CC(=O)OC(C)C[N+](C)(C)C (stereo not given) | inactive
34 | Nc1ccc(S(=O)(=O)NCc2ccccc2)cc1 | inactive
35 | CC(CO)(CO)C(=O)O | inactive
36 | CCN(CC)C(=O)N1CCN(C)CC1 | inactive
37 | Cc1oc(=O)oc1COC(=O)[C@@H]1N2C(=O)[C@@H](NC(=O)[C@H](N)c3ccccc3)[C@H]2SC1(C)C | inactive
38 | CCN(Cc1cccc(S(=O)(=O)O)c1)c1ccc(C(=C2C=CC(=[N+](CC)Cc3cccc(S(=O)(=O)O)c3)C=C2)c2ccc(O)cc2S(=O)(=O)[O-])cc1 | inactive
39 | CCN(CC)CCNC(=O)c1cc(Cl)c(N)cc1OC | inactive
40 | CCCCCCCC/C=C/C(=O)O | inactive
